From PubChem BioAssay come the findings set out here.

For experiment [1], the system named is TRPC4 beta (transient receptor potential cation channel C4), mouse. Briefly: TRPC4 cation channel opening, retest – cell-based, Fluo4 calcium, HEK293 TRPC4beta/mu-opioid, duplicates, 10 µM, confirmation (AID 2426;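 active means fluorescence ratio normalized to control raised more than 50% in primary screen plus both repeat runs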;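 on activation: percent rise of integrated ratio over buffer wells lacking compound which define 0%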). To be noted: Fluo4 calcium fluorescence, at 10 µM; hits give high values.
The subject of experiment [2] is transient receptor potential cation channel C4 beta (TRPC4), mouse. Nature of the experiment: TRPC4 cation channel opening, second retest – cell-based, second round, Fluo4, HEK293 TRPC4beta/mu-opioid, 1 µM, confirmation (AID 2461;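 active means primary screen active and over 50% activation in each of two duplicate runs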;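 on activation: 0% = wells without test compound as baseline of integrated fluorescence ratio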). To be noted: Fluo4 calcium fluorescence, at 1 µM; hits give high values.
Experiment [3] has as its system TRPC4 (transient receptor potential cation channel C4 beta), mouse. Briefly: potentiation of DAMGO EC20 TRPC4 response – cell-based, second round, Fluo-4, HEK293 TRPC4beta/mu-opioid, 1 µM, confirmation (AID 2554;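 active means primary screen hit whose fluorescence ratio, in both repeats, exceeds the weak agonist control mean by 3 SD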). To be noted: DAMGO EC20, Fluo-4 calcium flux, at 1 µM; hits give high values. In general terms: A change in cytosolic calcium serves as a functional read-out for many receptors and channels.

In experiment [4] the test system is TRPC4 beta (transient receptor potential cation channel C4), mouse. Nature of the experiment: potentiation of DAMGO EC20 TRPC4 response – cell-based, Fluo-4, HEK293 TRPC4beta/mu-opioid, confirmation (AID 2555;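 active means primary screen hit whose calcium fluorescence ratio, in both repeats, exceeds the weak agonist control mean by 3 SD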). Conditions: DAMGO EC20, Fluo-4 calcium flux, at 10 µM; hits give high values.
Experiment [5] has as its target Short transient receptor potential channel 4 (Mus musculus) (UniProt Q9QUQ5). Nature of the experiment: blockers of DAMGO-evoked TRPC4 calcium flux – cell-based, Fluo4, HEK293 TRPC4beta/mu-opioid, confirmation (AID 2636;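 active means calcium signal cut by more than 3 SD below the full-agonist control yet still positive, in both repeats and the earlier primary screen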). Conditions: at 10 µM; hits give high values.
The target is the same in experiment [6]. Briefly: blockers of DAMGO-evoked TRPC4 calcium flux – cell-based, second round, Fluo4, HEK293 TRPC4beta/mu-opioid, 1 µM, confirmation (AID 2637;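 active means calcium signal ratio cut to more than 3 SD under the fully stimulated control mean yet still positive, in both repeats and the primary screen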). Conditions: at 1 µM; hits give high values.
For experiment [7] the target is unchanged. Nature of the experiment: potentiation of DAMGO-evoked TRPC4 calcium signal – cell-based, HEK293 TRPC4/mu-opioid, Fluo-4 calcium, EC20 DAMGO, dose response (AID 434941;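 active means earlier screen potentiator hit that boosts the TRPC4 ion channel at some dose, with a dose response; inactive means no potentiation, no dose response, or not a prior hit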;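 further: calcium entry triggered by an EC20 dose of DAMGO at the co-expressed mu-opioid receptor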).
Experiment [8] has the same target. Nature of the experiment: block of DAMGO-driven TRPC4 calcium entry – cell-based, HEK293 TRPC4/mu-opioid, Fluo-4 calcium, dose response (AID 434942).
Experiment [9] concerns the target Short transient receptor potential channel 6 (Mus musculus) (UniProt Q61143). Briefly: TRPC6 blockade by TRPC4 inhibitor hits – cell-based, HEK293, membrane potential dye, duplicate, selectivity assay for TRPC4 inhibitor project, confirmation (AID 434948;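 active means active in primary screen and both duplicates, each dropping signal beyond three positive-control SD with fluorescence still positive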). To be noted: HEK293 TRPC6, membrane potential dye fluorescence, at 10 µM, stimulated with maximal-effect acetylcholine; hits give high values.

Experiment [10] has the same target. Nature of the experiment: TRPC6 opening by TRPC4 activator hits – cell-based, HEK293, membrane potential dye, duplicate, selectivity assay for TRPC4 activator project, confirmation (AID 434950;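 active means membrane potential signal rise above negative control mean plus 3 SD in both duplicates, also active in the earlier TRPC4 screen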;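 on activation: 0% = buffer only wells and 100% = acetylcholine maximal-effect wells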). Conditions: HEK293 TRPC6, membrane potential fluorescence, at 10 µM; activation: hits give high values; outcome: activation.
The target is the same in experiment [11]. Nature of the experiment: positive modulators of mouse TRPC6 channel – HEK293 cells, membrane potential dye, duplicate, selectivity assay for TRPC4 potentiator project, confirmation (AID 434952;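 active means compound raising the membrane signal above positive-control mean plus 3 SD in both repeats, and a primary screen hit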). Conditions: HEK293 TRPC6, membrane potential dye fluorescence, at 10 µM, maximal acetylcholine added after compound; hits give high values.
The target of experiment [12] is Short transient receptor potential channel 4 (Mus musculus) (UniProt Q9QUQ5). Nature of the experiment: calcium flux activators in TRPC4/5HT1a cells, counter-screen for TRPC4 activator project, cell-based, second counter screen, HEK293 TRPC4/5HT1a, Fluo-4 (AID 434977;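 active means calcium signal rise above buffer-control mean plus 5 SD in both duplicates, and also a hit in the primary screen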;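 on activation: plate controls were assay buffer for no effect and maximal serotonin response for full effect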). Conditions: Fluo-4 calcium flux, at 10 µM; hits give high values.
Experiment [13] is described as follows: serotonin-gated TRPC4 signal block – cell-based, second counter screen, HEK293 TRPC4/5HT1a, Fluo-4, counter-screen for TRPC4 inhibitor project, confirmation (AID 434978;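 active means primary screen active whose calcium signal fell more than 3 SD beyond the full-serotonin control mean in both duplicate plates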;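 further: serotonin given first at submaximal then at maximal dose after compound preincubation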). Conditions: Fluo-4 calcium flux, at 10 µM, serotonin added to trigger calcium flux; hits give high values. On the technique in general: The purpose of a counterscreen is to sort out artefacts and off-target activity.

Experiment [14] deals with TRPC4 (mouse), co-expressed with 5HT1a in HEK293. Briefly: enhancement of serotonin-evoked TRPC4 response – cell-based, second counter screen, HEK293 TRPC4/5HT1a, Fluo-4, counter-screen for TRPC4 potentiator project, confirmation (AID 434979;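 active means signal rise over 3 SD above mean of control wells given weak agonist, in both repeats and first screen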). Conditions: Fluo-4 calcium flux, at 10 µM, serotonin added at its EC20 dose; hits give high values.
Experiment [15] in a line: nonspecific calcium rise without TRPC4 – cell-based, HEK293 mu-opioid receptor line, counter-screen for TRPC4 activator project, confirmation (AID 449723;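 active means hit in primary screen, with calcium signal over 5 SD above buffer well mean in both duplicates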;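 further: counter screen cells carry the mu-opioid receptor alone and lack TRPC4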). Conditions: HEK293 mu-opioid cells, Fluo-4 calcium fluorescence, at 10 µM; hits give high values.
Experiment [16] can be described thus: nonspecific potentiation of DAMGO calcium response – cell-based, HEK293 mu-opioid receptor line, counter-screen for TRPC4 allosteric potentiator project, confirmation (AID 449724;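 active means calcium signal rise more than 3 SD above the low-dose agonist control mean, in both duplicate plates and the primary screen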;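 further: HEK293 cells carrying mu-opioid receptor only with no TRPC4 channel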). To be noted: HEK293 mu-opioid receptor cells, Fluo-4 calcium flux, at 10 µM, compound added before EC20 DAMGO stimulus; hits give high values.

For part of these data: Potency and affinity values are given separately. The source made the active and inactive calls.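 How the source made its calls, unless noted: active means primary screen inhibitor hit that blocks the TRPC4 channel at some tested dose, yielding a dose curve; inactive means the rest.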

Sequence of Short transient receptor potential channel 6 (Mus musculus) (Q61143 whole entry, looked up): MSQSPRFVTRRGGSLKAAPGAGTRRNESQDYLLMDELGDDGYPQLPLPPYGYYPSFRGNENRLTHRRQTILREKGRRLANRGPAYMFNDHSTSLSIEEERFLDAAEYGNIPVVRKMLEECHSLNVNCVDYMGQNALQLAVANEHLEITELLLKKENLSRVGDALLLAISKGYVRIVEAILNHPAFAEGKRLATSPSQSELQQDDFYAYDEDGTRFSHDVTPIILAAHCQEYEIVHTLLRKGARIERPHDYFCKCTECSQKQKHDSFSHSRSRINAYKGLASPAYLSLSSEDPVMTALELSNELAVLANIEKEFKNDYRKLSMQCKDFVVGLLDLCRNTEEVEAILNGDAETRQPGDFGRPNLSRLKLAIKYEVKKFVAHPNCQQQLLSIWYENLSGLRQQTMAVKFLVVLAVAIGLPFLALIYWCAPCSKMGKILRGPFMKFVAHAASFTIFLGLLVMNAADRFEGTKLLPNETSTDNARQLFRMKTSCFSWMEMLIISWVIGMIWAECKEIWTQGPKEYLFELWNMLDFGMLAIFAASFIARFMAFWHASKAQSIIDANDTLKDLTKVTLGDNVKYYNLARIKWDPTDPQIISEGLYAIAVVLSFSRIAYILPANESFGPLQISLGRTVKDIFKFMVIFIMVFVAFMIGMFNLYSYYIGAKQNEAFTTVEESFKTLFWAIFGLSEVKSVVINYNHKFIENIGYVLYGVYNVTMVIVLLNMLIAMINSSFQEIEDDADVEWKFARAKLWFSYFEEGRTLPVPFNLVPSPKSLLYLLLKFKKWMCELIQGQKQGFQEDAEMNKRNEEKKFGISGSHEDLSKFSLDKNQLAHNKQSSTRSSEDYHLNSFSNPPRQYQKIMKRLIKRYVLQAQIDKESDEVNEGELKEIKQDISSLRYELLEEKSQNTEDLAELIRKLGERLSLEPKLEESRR
Sequence of Short transient receptor potential channel 4 (Mus musculus) (Q9QUQ5 whole entry, looked up): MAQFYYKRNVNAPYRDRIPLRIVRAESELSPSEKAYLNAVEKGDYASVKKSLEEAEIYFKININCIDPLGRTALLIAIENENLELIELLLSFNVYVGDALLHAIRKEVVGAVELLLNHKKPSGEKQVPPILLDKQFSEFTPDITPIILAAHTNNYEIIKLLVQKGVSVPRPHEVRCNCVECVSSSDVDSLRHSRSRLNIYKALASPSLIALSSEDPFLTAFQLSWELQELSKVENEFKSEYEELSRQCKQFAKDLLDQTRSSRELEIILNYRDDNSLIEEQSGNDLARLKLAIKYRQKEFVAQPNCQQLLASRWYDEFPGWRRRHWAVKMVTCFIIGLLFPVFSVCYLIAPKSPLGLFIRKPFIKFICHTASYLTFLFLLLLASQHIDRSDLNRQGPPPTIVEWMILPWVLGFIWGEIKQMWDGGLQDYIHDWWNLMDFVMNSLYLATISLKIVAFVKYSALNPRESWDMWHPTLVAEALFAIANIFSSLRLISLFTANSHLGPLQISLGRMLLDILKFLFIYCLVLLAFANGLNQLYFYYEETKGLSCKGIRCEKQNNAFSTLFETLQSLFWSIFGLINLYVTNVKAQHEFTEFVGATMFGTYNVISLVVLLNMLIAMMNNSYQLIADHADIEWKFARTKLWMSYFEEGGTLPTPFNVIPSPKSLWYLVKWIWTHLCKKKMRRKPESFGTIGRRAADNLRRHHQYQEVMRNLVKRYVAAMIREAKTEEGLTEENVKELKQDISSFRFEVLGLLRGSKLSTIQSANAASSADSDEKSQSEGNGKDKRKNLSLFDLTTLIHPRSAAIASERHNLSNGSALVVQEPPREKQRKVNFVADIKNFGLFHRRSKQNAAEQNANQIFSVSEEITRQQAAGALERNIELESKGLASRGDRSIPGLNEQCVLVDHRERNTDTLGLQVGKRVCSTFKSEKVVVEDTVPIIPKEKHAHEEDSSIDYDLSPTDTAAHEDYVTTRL

`CCOc1ccccc1C1CC(c2ccc(Cl)cc2)Nc2nc(N)nn21` (stereo not given): the activation in experiment [1] is 243% (active); in experiment [12] it was 6.24% (active). For the same compound, the result in experiment [2], in [3], in [4], in experiment [5], in experiment [6] and in experiment [7] was inactive. Also, the result in [8], in experiment [9], in [10], in experiment [11], in experiment [13] and in experiment [14] was inactive. The outcome in [15] and in experiment [16] was inactive.
As for `O=C(N/N=C/c1ccco1)C1COc2ccccc2O1` (stereo not given), the values for the activation in [1] and in experiment [12] were 80% (active) and 27.3% (active), respectively. Moreover, the outcome in experiment [2], in experiment [3], in [4], in [5], in experiment [6] and in experiment [7] was inactive. The result in experiment [8], in experiment [9], in experiment [10], in [11], in [13] and in experiment [14] was inactive. Also, the outcome in experiment [15] and in experiment [16] was inactive.
On to `NC(=O)C1CCCN(CCc2ccccc2)C1` (stereo not given), for which the activation in experiment [1] was 157% (active); in experiment [2], 133% (active); in experiment [12] it was 74.3% (active). In addition, the result in experiment [3], in experiment [4], in [5], in [6], in [7] and in experiment [8] was inactive. Moreover, the compound was classed as inactive in experiment [9], in [10], in experiment [11], in [13], in experiment [14] and in experiment [15]. For the same compound, in experiment [16], the result was inactive.
For the compound `Cc1cc(N2CCN(C)CC2)ccc1NC(=O)c1ccc(-c2ccc(Cl)cc2)o1`, the outcome in experiment [1], in [2], in [3], in experiment [4], in [5] and in [6] was inactive. Further, the outcome in experiment [7], in [8], in experiment [9], in experiment [10], in experiment [11] and in experiment [12] was inactive. Further, the result in [13], in experiment [14], in experiment [15] and in experiment [16] was inactive.
Take `Cc1cc(CSC(=N)N)c(CSC(=N)N)cc1C`: the activation in experiment [1] is 178% (active); in experiment [2] it was 67% (active); in [12], 46% (active). Moreover, the outcome in experiment [3], in experiment [4], in experiment [5], in [6], in [7] and in experiment [8] was inactive. The compound was called inactive in [9], in experiment [10], in experiment [11], in experiment [13], in [14] and in experiment [15]. Also, the outcome in [16] was inactive.
Consider `COC(=O)c1ccc(N2CCN(C)CC2)c(NC(=O)c2cccs2)c1`, for which the values for the activation in experiment [1], in experiment [12] and in experiment [15] were 138% (active), 52.7% (active) and 15.6% (active), respectively. Also, the result in experiment [2], in [3], in experiment [4], in experiment [5], in experiment [6] and in [7] was inactive. For the same compound, the outcome in [8], in experiment [9], in experiment [10], in [11], in [13] and in experiment [14] was inactive. In experiment [16], the outcome was inactive.
On to `COc1ccc(CNCc2cn(-c3cccc(F)c3)nc2-c2ccc(C)o2)cc1`, for which the results for the activation in experiment [1] and in [15] were 156% (active) and 12.4% (active), respectively. In addition, the outcome in experiment [2], in experiment [3], in [4], in experiment [5], in experiment [6] and in [7] was inactive. Moreover, the outcome in experiment [8], in experiment [9], in experiment [10], in experiment [11], in experiment [12] and in [13] was inactive. Also, the outcome in experiment [14] and in [16] was inactive.
As for `Cc1ccccc1C(=O)NNC(=S)NC(=O)c1cccs1`, the activation in [1] is 139% (active); in experiment [12], 109% (active); in experiment [15] it was 30.1% (active). The outcome in [2], in [3], in experiment [4], in [5], in experiment [6] and in [7] was inactive. Also, the result in experiment [8], in [9], in experiment [10], in [11], in experiment [13] and in [14] was inactive. In addition, the result in experiment [16] was inactive.
Consider `CCCCCc1c(O)nc(SCCN(C)C)[nH]c1=O`, for which the activation was 63% (active) in [1] and 15.6% (active) in experiment [12]. Further, the outcome in [2], in experiment [3], in [4], in experiment [5], in experiment [6] and in experiment [7] was inactive. Moreover, the result in [8], in [9], in experiment [10], in experiment [11], in experiment [13] and in experiment [14] was inactive. The result in experiment [15] and in [16] was inactive.
Regarding `CC(C)n1cnc2c(N(C)c3ccccc3)nc(N(CCN(C)C)Cc3ccccc3)nc21`, the result in experiment [1], in [2], in experiment [3], in experiment [4], in experiment [5] and in [6] was inactive. For the same compound, the result in [7], in [8], in [9], in experiment [11], in [12] and in experiment [13] was inactive. For the same compound, the outcome in [14], in experiment [15] and in experiment [16] was inactive. For the same compound, the activation in experiment [10] is 31% (active).
With `Fc1ccc(-n2cc(CNCCc3cccnc3)c(-c3ccccc3Cl)n2)cc1`, the values for the activation in [1] and in experiment [10] were 153% (active) and 31% (active), respectively. The result in [2], in experiment [3], in experiment [4], in experiment [5], in [6] and in [7] was inactive. The outcome in experiment [8], in experiment [9], in experiment [11], in experiment [12], in [13] and in [14] was inactive. Further, the outcome in [15] and in experiment [16] was inactive.
In the case of `Cc1ccc(C(=O)NNC(=S)NC(=O)COc2ccccc2)cc1`, the activation is 171% (active) in experiment [1] and 112% (active) in experiment [12]. Further, the result in experiment [2], in experiment [3], in experiment [4], in experiment [5], in [6] and in [7] was inactive. For the same compound, the result in experiment [8], in experiment [9], in experiment [10], in experiment [11], in experiment [13] and in experiment [14] was inactive. The outcome in experiment [15] and in experiment [16] was inactive.
Turning to `CN(CCc1ccccn1)C(=O)CC1C(=O)NCCN1Cc1ccc(-c2ccccc2)cc1` (stereo not given), the activation in [1] was 130% (active); in experiment [10], 42.5% (active); in [12], 31.3% (active). Moreover, the outcome in experiment [2], in [3], in experiment [4], in experiment [5], in [6] and in [7] was inactive. Also, the result in experiment [8], in experiment [9], in [11], in experiment [13], in experiment [14] and in experiment [15] was inactive. In addition, the result in experiment [16] was inactive.
`Clc1ccc2nc(N3CCNCC3)nc(-c3ccccc3)c2c1`: the activation in [1] is 74% (active); in experiment [12], 26.8% (active); in experiment [15], 12.1% (active). Also, the outcome in [2], in experiment [3], in experiment [4], in experiment [5], in experiment [6] and in experiment [7] was inactive. Further, the result in experiment [8], in experiment [9], in experiment [10], in experiment [11], in experiment [13] and in experiment [14] was inactive. The outcome in [16] was inactive.
As for `CCOC(=O)C1(CCCc2ccccc2)CCN(Cc2cnn(C)c2)CC1`, the activation in experiment [1] is 92% (active); in experiment [10], 69% (active). Also, the outcome in experiment [2], in experiment [3], in experiment [4], in experiment [5], in experiment [6] and in experiment [7] was inactive. The outcome in experiment [8], in [9], in [11], in [12], in experiment [13] and in experiment [14] was inactive. The result in experiment [15] and in experiment [16] was inactive.
